# Test results published in PubChem BioAssay AID620 (Sanford-Burnham Center for Chemical Genomics, 2007).
# In all, about 87,000 compounds went through this assay and about 360 (0.41%) were called active. Cut-off read from the data, not from the text of the source: active = cytotoxicity above about 50%; inactive = the rest. Many of the other results were omitted from the sample, so actives are more common in it than they were.
# Experiment: HT1080 cell viability loss – fluorescence readout (AID 620);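 note: cells exposed to compound overnight then 4 h with Alamar Blue; 0% = vehicle DMSO and 100% = killing control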
# Conditions: at 10 µM, active compounds read high
row,SMILES,cytotoxicity
1,COC(=O)c1c(N)sc(C(C)=O)c1C,-8.8% (inactive)
2,COC(=O)CNC(=O)[C@@]1(C)C=C[C@@H](Cc2ccccc2)N1C(=O)OC,89.9% (active)
3,C(=C\c1ccccc1)/CSc1nnc(-c2ccccc2)n1Cc1ccco1,53.5% (active)
4,O=C1CC(c2ccccc2)CC(O)=C1C=NCCCO (stereo not drawn),4.4% (inactive)
5,CC(=O)Oc1ccc2cc(-c3nc4ccccc4n3C)c(=O)oc2c1,-4.4% (inactive)
6,CCOC(=O)Cn1nc(-c2ccc(Cl)cc2)ccc1=O,-5% (inactive)
7,O=C(O)C1CC=C(Cl)CC1C(=O)NCC1OCCc2ccccc21 (stereo not drawn),22.3% (inactive)
8,O=C(Nc1cccc(Cl)c1)N(CCN1CCOCC1)Cc1cccc(Cl)c1,24% (inactive)
9,COc1ccccc1NS(=O)(=O)c1ccc(Cl)cc1,11.9% (inactive)
10,O=C(COc1cccc2ccccc12)N1CCN(c2ccccn2)CC1,-9% (inactive)
11,O=S(=O)(Nc1ccc(-c2nc3cccnc3s2)cc1)c1cccs1,-6.8% (inactive)
12,CSc1ccc2c(c1)N(CCC1CCCCN1C)c1ccccc1S2 (stereo not drawn),82.9% (active)
13,CCOC(=O)CNC(=O)CSc1nnc(Cn2c(=O)sc3ccccc32)n1C,-4.4% (inactive)
14,Cc1c(C(=O)Nc2ccc(-n3cnnn3)cc2)oc2ccccc12,26.2% (inactive)
15,N#Cc1cn(CCCOc2ccccc2)c2ccccc12,24.2% (inactive)
16,Cn1c(=O)c(=O)n(C)c2cc(S(=O)(=O)N3CCc4ccccc43)ccc21,-4% (inactive)
17,CCOc1cc(/C=N/n2cnnc2)ccc1O,-5% (inactive)
18,COc1ccccc1C(=O)N1CCN(c2cccc(C(F)(F)F)c2)CC1,58.7% (active)
19,CCc1ccccc1NS(=O)(=O)c1ccc2[nH]cc(C(=O)NCC3CCCO3)c(=O)c2c1 (stereo not drawn),3.1% (inactive)
20,COc1ccc(OCc2nc3ccccc3[nH]2)cc1,5.1% (inactive)
21,Cc1cc(C)n(-c2nc3c(c(=O)[nH]c(=O)n3C)n2CCc2ccccc2)n1,15.7% (inactive)
22,Nc1c(C(=O)NCc2ccc3c(c2)OCO3)c2nc3ccccc3nc2n1CCCN1CCOCC1,52.9% (active)
23,N#CC1=C(N)Oc2c(ccc3cccnc23)C1c1cccnc1 (stereo not drawn),39.8% (inactive)
24,C=CC1C(N2CCOCC2)C(C)(C)S1(=O)=O (stereo not drawn),0.5% (inactive)
25,COC(=O)C1=[N+]([O-])OC(C(=O)OC)C1c1c[nH]c2ccccc12 (stereo not drawn),41.5% (inactive)
26,Cc1cc(C)n2cc(CSc3nc4cc(Cl)ccc4o3)nc2n1,1% (inactive)
27,COCCOC(=O)c1[nH]c2c(c1C)C(=O)CC(c1ccco1)C2 (stereo not drawn),67.1% (active)
28,CC1=CC(C)(C)Nc2ccc(OC(=O)CN3C(=O)C4CCCCC4C3=O)cc21 (stereo not drawn),-1% (inactive)
